Results: PubChem BioAssay
Calls of active or inactive are those of the source.

Legend:
[1] = tested on: PRMT1 (protein arginine N-methyltransferase 1); test: PRMT1 binders on small-molecule microarrays, primary screen, biochemical, small-molecule microarray, 635 nm fluorescence (AID 1088); settings: small-molecule microarray binding, higher = more signal;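 also: binding of Prmt1 protein to compounds spotted on small-molecule microarray slides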
[2] = yeast growth modulation, basal conditions, primary screen, YJM789 clinical isolate, OD600, 24 h (AID 1089);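 also: growth of clinical yeast isolate S. cerevisiae YJM 789 seeded 1000 cells per well; test concentration not given here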; settings: S. cerevisiae YJM789 growth, higher = more signal, called active from +8 up or from −8 down
[3] = fission yeast growth modulation, primary screen, strain 972, OD600, 24 h, no modulator (AID 1090);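 also: basal condition with compound alone and no growth modifier present; test concentration not given here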; settings: S. pombe 972 growth, higher = more signal, called active from +8 up or from −8 down
[4] = S. cerevisiae growth modulation with rapamycin, primary screen, strain BY4716, OD600, 96 h (AID 1091); settings: higher = more signal, called active from +8 up or from −8 down; also: test concentration not given here
[5] = biological target: Torsin-1A-interacting protein 2 (Homo sapiens) (UniProt Q8NFQ8); test: LULL1 binders on small-molecule microarray, primary screen, cell lysate, human LULL1 lysate, 635/667 nm fluorescence (AID 1092); settings: hLULL1 lysate binding, 635 nm fluorescence, higher = more signal;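 also: probe is lysate of COS7 cells overexpressing human LULL1; score merges per-feature 667 nm fluorescence with signal-to-noise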
Torsin-1A-interacting protein 2 (Homo sapiens), sequence (Q8NFQ8 whole entry, looked up): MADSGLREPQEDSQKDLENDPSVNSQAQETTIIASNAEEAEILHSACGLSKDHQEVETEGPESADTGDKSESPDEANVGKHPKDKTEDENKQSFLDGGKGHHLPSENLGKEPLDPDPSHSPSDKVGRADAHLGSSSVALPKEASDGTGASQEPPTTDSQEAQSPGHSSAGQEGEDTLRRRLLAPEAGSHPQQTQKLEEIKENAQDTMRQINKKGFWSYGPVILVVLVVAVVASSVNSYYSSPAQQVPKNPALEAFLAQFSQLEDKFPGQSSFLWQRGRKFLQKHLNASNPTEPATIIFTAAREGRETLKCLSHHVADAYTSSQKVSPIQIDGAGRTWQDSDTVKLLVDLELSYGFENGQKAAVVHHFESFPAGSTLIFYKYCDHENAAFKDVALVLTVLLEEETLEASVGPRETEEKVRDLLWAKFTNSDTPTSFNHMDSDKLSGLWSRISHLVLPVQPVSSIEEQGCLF

[6] = E. coli growth modulation, two-sided OD650, primary screen, E. coli filamentation project, strain DRC41, 24 h (AID 1093); settings: OD650, 24 h, higher = more signal, called active from +8 up or from −8 down;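 also: MC1000 strain lacking acrAB efflux and sulA so SOS filamentation is blocked; test concentration not given here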
[7] = small-molecule microarray binders of probe aLefty2, primary screen, biochemical, biotinylated probe, 635/667 nm fluorescence (AID 1094); settings: higher = more signal;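 also: score merges spot fluorescence near 667 nm with spot signal-to-noise ratio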
[8] = tested on: Noggin (protein binding on small-molecule microarray); test: Noggin binders on small-molecule microarray, primary screen, biochemical, 635/667 nm fluorescence (AID 1095); settings: 635 nm fluorescence, higher = more signal;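 also: score merges 667 nm feature fluorescence with signal to noise over triplicate slides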
[9] = biological target: Neurogenic locus notch homolog protein 3 (Homo sapiens) (UniProt Q9UM47); test: NOTCH3 binders on small-molecule microarray, primary screen, biochemical, 635/667 nm fluorescence (AID 1096); settings: NOTCH3 binding, 635 nm fluorescence, higher = more signal
Neurogenic locus notch homolog protein 3 (Homo sapiens), sequence (Q9UM47 whole entry, looked up): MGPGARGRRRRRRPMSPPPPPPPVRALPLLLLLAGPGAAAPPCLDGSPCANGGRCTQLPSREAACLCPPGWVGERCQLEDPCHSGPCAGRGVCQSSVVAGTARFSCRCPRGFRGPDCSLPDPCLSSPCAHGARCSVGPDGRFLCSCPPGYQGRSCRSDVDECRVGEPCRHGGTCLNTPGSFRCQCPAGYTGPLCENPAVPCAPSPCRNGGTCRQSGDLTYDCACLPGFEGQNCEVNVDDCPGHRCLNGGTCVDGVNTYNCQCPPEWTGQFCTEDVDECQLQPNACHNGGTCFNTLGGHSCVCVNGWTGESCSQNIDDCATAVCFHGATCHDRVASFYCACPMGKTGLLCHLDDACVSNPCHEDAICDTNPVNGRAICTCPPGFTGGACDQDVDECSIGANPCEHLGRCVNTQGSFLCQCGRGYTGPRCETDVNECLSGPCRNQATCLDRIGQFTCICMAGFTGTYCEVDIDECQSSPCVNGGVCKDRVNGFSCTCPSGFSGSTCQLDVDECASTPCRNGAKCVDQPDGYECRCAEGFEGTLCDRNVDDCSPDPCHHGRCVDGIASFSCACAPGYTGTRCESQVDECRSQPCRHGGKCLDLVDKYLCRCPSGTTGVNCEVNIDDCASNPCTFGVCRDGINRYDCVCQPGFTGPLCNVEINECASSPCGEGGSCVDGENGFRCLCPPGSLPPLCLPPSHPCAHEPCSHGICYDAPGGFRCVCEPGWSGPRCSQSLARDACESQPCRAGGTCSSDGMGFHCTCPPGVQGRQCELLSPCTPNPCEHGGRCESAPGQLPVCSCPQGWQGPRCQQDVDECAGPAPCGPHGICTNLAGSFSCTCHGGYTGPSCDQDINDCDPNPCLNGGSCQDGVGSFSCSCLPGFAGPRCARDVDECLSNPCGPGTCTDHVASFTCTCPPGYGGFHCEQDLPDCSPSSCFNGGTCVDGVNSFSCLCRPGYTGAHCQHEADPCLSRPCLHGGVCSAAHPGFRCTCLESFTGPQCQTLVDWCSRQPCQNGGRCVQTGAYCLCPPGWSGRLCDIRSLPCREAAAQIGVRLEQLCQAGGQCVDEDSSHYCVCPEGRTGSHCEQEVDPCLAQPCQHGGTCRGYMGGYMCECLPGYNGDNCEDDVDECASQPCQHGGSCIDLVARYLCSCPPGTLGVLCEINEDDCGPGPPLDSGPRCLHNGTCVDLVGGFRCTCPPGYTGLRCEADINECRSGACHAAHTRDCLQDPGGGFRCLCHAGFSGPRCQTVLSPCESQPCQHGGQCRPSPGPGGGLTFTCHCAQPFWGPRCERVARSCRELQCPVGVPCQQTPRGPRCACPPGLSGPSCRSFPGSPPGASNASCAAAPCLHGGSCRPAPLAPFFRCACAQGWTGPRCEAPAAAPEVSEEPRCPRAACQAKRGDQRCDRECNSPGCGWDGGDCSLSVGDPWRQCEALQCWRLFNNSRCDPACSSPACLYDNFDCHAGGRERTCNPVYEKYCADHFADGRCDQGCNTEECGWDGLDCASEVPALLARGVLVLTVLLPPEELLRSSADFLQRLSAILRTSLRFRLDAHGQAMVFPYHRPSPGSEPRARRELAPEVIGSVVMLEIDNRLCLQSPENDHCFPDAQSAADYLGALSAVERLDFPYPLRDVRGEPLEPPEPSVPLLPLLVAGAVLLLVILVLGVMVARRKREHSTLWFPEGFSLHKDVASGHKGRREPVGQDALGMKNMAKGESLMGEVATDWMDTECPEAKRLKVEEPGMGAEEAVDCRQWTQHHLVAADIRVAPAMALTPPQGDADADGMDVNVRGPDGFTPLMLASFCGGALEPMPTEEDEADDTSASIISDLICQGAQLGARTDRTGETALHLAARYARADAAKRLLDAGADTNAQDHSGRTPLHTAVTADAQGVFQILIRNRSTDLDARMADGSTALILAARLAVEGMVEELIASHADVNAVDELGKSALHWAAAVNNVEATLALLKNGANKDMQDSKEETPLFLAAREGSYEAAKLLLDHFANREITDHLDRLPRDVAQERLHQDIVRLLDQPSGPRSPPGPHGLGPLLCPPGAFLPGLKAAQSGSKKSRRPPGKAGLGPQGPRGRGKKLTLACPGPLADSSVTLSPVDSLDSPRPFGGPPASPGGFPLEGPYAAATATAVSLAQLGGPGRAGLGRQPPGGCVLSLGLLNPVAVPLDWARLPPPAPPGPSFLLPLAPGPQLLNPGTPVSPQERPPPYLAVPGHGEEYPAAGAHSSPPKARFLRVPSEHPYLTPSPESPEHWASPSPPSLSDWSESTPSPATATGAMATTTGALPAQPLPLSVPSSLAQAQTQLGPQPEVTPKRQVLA

[10] = small-molecule microarray binders of probe aEGFR, primary screen, biochemical, biotinylated probe, 635/667 nm fluorescence (AID 1097); settings: higher = more signal;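 also: probe is a biotinylated anti-EGFR antibody binding compounds printed on slides; score combines fluorescence near 667 nm and signal to noise of each spot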
[11] = tested on: Plasmodium falciparum Sir2 (PF13_0152, Sir2A); test: pfSir2 binders on small-molecule microarrays, primary screen, biochemical, small-molecule microarray, 635 nm fluorescence (AID 1098); settings: small-molecule microarray binding, fluorescence 635 nm; higher = more signal;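 also: score merges spot fluorescence intensity with its signal-to-noise ratio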
[12] = small-molecule microarray binders of probe aDKK1, primary screen, biochemical, biotinylated probe, 635/667 nm fluorescence (AID 1099); settings: higher = more signal;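 also: score merges 667nm spot fluorescence with signal to noise across triplicate slides; reference of the scale not given here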
[13] = small-molecule microarray binders of probe aCHRDL2, primary screen, biochemical, biotinylated probe, 635/667 nm fluorescence (AID 1100); settings: higher = more signal
[14] = splicing luciferase reporter signal modulators, primary screen, spliceosome inhibition project, cell-based, HEK293, splice +/- reporter (AID 1101); settings: luminescence, 24 h, higher = more signal, called active from +8 up or from −8 down;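 also: HEK293 cells carrying a splicing-competent luciferase reporter gene; test concentration not given here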
[15] = biological target: Fibroblast growth factor 10 (Homo sapiens) (UniProt O15520); test: FGF10 binders on small-molecule microarrays, primary screen, biochemical, small-molecule microarray, 635 nm fluorescence (AID 1102); settings: FGF10 binding, fluorescence 635 nm, higher = more signal
Fibroblast growth factor 10 (Homo sapiens), sequence (O15520 whole entry, looked up): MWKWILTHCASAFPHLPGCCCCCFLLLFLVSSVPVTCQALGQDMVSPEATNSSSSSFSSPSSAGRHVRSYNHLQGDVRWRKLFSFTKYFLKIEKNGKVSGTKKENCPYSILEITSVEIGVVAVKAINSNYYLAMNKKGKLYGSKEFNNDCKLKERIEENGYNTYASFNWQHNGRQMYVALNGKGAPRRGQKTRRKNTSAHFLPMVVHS

[16] = tested on: glycogen synthase kinase-3 (GSK3A per assay name; protocol says GSK3B); test: GSK3 binders on small-molecule microarrays, primary screen, biochemical, small-molecule microarray, 635 nm fluorescence, GSK3A (AID 1103); settings: small-molecule microarray binding, fluorescence 635 nm; higher = more signal; also: the record names both GSK3A and GSK3B
[17] = biological target: Epidermal growth factor receptor (Homo sapiens) (UniProt P00533); test: EGFR binders on small-molecule microarrays, primary screen, biochemical, small-molecule microarray, 635 nm fluorescence (AID 1104); settings: EGFR binding, higher = more signal;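 also: score merges 667 nm emission intensity with spot signal to noise over triplicate slides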
Epidermal growth factor receptor (Homo sapiens), sequence (P00533 whole entry, looked up): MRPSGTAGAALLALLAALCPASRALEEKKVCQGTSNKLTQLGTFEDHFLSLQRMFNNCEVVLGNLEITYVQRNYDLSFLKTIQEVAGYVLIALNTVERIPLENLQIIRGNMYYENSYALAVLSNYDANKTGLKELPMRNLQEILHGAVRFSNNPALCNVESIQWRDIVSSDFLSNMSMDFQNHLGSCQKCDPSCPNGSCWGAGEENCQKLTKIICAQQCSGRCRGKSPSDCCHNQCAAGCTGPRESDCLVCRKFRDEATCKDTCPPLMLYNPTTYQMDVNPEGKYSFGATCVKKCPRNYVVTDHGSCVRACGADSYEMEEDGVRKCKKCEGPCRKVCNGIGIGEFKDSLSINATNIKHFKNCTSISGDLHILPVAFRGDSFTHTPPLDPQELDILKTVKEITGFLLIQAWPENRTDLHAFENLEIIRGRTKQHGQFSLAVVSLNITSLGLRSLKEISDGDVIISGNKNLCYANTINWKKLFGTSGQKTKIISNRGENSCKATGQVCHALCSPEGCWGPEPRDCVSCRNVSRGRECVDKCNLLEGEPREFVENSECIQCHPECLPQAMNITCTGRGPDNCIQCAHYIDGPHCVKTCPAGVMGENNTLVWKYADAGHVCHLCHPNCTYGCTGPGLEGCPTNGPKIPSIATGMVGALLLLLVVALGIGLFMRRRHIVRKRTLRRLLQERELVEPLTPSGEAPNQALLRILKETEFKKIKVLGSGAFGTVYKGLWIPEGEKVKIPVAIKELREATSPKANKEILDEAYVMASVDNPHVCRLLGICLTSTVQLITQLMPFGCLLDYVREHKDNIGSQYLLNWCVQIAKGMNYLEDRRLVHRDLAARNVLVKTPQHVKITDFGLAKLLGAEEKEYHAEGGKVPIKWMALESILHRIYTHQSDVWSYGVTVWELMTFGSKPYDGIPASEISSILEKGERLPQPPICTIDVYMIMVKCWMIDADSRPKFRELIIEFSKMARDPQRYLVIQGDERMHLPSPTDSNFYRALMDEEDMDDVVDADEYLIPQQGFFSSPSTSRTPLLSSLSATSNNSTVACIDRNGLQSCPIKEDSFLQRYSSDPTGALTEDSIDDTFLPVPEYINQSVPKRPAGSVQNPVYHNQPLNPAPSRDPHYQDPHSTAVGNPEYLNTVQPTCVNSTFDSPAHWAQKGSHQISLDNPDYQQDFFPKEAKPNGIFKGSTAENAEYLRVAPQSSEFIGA

[18] = biological target: Follistatin-related protein 3 (Homo sapiens) (UniProt O95633); test: FSTL3 binders on small-molecule microarrays, primary screen, biochemical, small-molecule microarray, 635 nm fluorescence (AID 1105); settings: FSTL3 binding, higher = more signal;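 also: score merges emission near 667 nm and signal to noise per printed spot across three slides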
Follistatin-related protein 3 (Homo sapiens), sequence (O95633 whole entry, looked up): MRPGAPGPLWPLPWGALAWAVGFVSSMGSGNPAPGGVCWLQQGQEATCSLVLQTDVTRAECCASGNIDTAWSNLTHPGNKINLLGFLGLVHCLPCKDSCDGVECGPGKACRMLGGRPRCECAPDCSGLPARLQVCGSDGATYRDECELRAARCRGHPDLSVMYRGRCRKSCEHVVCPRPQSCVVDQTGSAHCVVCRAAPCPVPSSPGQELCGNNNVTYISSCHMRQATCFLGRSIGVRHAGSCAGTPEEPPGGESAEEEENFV

[19] = biological target: Dickkopf-related protein 1 (Homo sapiens) (UniProt O94907); test: DKK1 binders on small-molecule microarrays, primary screen, biochemical, small-molecule microarray, 635 nm fluorescence scan (AID 1106); settings: DKK1 binding, higher = more signal;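 also: score merges emission near 667 nm with signal to noise over three replicate slides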
Dickkopf-related protein 1 (Homo sapiens), sequence (O94907 whole entry, looked up): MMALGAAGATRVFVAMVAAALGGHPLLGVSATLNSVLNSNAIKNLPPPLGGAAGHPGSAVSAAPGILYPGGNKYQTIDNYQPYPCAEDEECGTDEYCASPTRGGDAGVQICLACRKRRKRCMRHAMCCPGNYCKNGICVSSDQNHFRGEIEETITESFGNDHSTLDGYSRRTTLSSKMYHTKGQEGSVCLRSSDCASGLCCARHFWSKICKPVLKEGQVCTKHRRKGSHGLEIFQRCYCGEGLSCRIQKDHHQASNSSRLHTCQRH

[20] = tested on: Inhibin beta A chain (activin A); test: INHBA (activin A) binders on microarrays, primary screen, biochemical, small-molecule microarray, 635 nm fluorescence scan (AID 1107); settings: small-molecule microarray binding, higher = more signal;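 also: mouse activin A protein probed at 4.33 µg/mL on printed slides; score merges bound-protein fluorescence near 667 nm with spot signal-to-noise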

Row | SMILES | composite z-score [1] | z-score [2] | z-score [3] | z-score [4] | composite z-score [5] | z-score [6] | composite z-score [7] | composite z-score [8] | composite z-score [9] | composite z-score [10] | composite z-score [11] | composite z-score [12] | composite z-score [13] | z-score [14] | composite z-score [15] | composite z-score [16] | composite z-score [17] | composite z-score [18] | composite z-score [19] | composite z-score [20]
1 | CCOC(=O)C[C@H]1[C@H](OC(=O)c2cc3ccccc3oc2=O)[C@@H](NC(=O)CC(C)C)c2cc(OCCCO)ccc2N1C(=O)Cc1ccc(OC)cc1 | 1.14 | -0.238 (inactive) | -0.462 (inactive) | 0.052 (inactive) | 1.3 | -0.479 (inactive) | -0.165 | 0.322 | 0.924 | -0.0973 | 0.621 | -0.283 | -0.309 | -0.339 (inactive) | 0.942 | 0.523 | 0.145 | 0.91 | 0.481 | -0.0372
2 | CCOC(=O)C[C@H]1[C@H](OC(=O)c2ccccc2-c2ccccc2)[C@@H](NC(=O)c2ccc3ccccc3c2)c2cc(OCCCO)ccc2N1C(=O)Cc1ccc(OC)cc1 | -0.793 | -0.97 (inactive) | -0.446 (inactive) | -0.248 (inactive) | 0.276 | -0.904 (inactive) | -0.281 | -0.206 | -0.626 | 0.0004 | -0.332 | 0.29 | 0.58 | -0.897 (inactive) | 0.125 | -0.914 | -0.201 | -0.517 | 0.225 | 0.892
3 | COCCCNC(=O)[C@@]1(CCS(=O)(=O)c2ccccc2)COC(c2ccc(OCCCO)cc2)=N1 | 1.36 | 0.134 (inactive) | -0.0454 (inactive) | -0.403 (inactive) | 3.67 | 1.52 (inactive) | 0.472 | 0.878 | 0.56 | 0.195 | 1.37 | 1.56 | 1.47 | 0.0749 (inactive) | 0.946 | 0.878 | -0.318 | -0.0346 | -0.0211 | 0.952
4 | Cc1ccc(S[C@]2(C(=O)NCc3ccccc3)CC(=O)N(Cc3ccccc3C(F)(F)F)[C@@H]2c2ccc(CO)cc2)cc1 | 0.884 | -1.61 (inactive) | 0.447 (inactive) | -0.417 (inactive) | 1.05 | 0.837 (inactive) | -0.154 | -1.16 | -0.64 | -0.272 | 0.537 | 0.0191 | 0.984 | -0.284 (inactive) | -0.915 | -1.13 | -1.22 | -1.28 | -1.72 | 0.242
5 | O=C(NC1CC1)[C@@H]1c2ccccc2C(=O)N(Cc2cc(C(F)(F)F)cc(C(F)(F)F)c2)[C@H]1c1ccc(CO)cc1 | 1.43 | -0.523 (inactive) | -1.38 (inactive) | -0.108 (inactive) | 2.92 | -0.275 (inactive) | -0.508 | 0.76 | 0.491 | -0.399 | 0.965 | -0.534 | -0.47 | -0.261 (inactive) | 0.105 | -0.436 | -0.675 | 0.075 | -0.835 | -0.547
